LGR2 inh: blocks bursicon-induced cAMP signaling via Drosophila LGR2 | HEK293 LGR2, CRE-luciferase, bursicon-stimulated, 4 h | inhibition, % at 9.99 µM | 380,000 tested, 0.35% active | AID 720647;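 active = drop in luminescence signal, shown as inhibition above about 50% in the replicate tests, limit read from the data, passing the limit was not always enough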;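 note: agonist challenge used bursicon conditioned medium at about half maximal strength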
Mdm2 MdmX PPI: inhibitors of human Mdm2/MdmX interaction; SaOS-2 split-luciferase Mdm2/MdmX complementation, luminescence; O15151+Q00987; AID 485346; 330,000 tested, 3% active; inhibition, % at 8 µM;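 active = inhibition of at least 50% at 8 µM in the primary screen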
Target sequence (O15151 whole entry, looked up): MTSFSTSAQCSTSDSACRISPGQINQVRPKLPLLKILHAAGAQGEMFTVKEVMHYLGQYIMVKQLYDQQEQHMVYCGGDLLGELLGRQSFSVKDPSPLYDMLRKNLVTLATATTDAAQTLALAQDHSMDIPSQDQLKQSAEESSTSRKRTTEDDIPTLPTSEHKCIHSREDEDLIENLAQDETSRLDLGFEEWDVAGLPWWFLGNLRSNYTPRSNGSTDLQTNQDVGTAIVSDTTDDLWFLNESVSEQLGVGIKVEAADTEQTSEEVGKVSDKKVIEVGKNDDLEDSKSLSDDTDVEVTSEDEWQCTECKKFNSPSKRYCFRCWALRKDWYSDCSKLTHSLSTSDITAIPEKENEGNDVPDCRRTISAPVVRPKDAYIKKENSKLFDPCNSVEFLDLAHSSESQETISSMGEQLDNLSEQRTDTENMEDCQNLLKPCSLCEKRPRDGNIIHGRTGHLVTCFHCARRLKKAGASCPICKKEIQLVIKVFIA
Target sequence (Q00987 whole entry, looked up): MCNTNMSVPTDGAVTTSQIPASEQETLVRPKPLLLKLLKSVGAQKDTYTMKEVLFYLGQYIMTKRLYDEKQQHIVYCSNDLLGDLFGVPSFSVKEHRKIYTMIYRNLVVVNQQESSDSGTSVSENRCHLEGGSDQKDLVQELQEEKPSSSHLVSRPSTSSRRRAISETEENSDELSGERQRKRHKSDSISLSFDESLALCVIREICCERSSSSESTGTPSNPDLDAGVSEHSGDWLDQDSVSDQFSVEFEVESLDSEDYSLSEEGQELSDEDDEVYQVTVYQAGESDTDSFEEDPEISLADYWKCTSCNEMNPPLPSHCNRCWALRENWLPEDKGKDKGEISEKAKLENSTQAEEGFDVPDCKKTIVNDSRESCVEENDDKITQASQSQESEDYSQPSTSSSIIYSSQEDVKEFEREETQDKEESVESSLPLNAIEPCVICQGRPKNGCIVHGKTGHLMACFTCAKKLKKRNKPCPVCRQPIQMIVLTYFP
KKLEB tox: counter-screen for CF NF-kB inhibitors: cytotoxicity | AID 602141 | KKLEB CF airway cells viability, ATPlite luminescence, overnight; stronger effect = lower value; cells stimulated with P. aeruginosa culture filtrate | 360,000 tested, 0.36% active | activity change (cytotoxicity), % at 5 µM;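 active = corrected activity change at or below -50% at 5 µM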
CF NFkB block: blocks PAF-induced NF-kB reporter in cystic fibrosis cells. KKLEB NF-kB-GFP reporter, GFP fluorescence overnight. inhibition, % at 5 µM. 360,000 tested, 0.86% active;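 active = at least 50% inhibition at 5 µM, scaled per plate between neutral and stimulator controls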;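 note: PAF is a Pseudomonas aeruginosa culture filtrate used as stimulus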
Peg3 prom inh: Peg3 promoter activity inhibition; HeLa PEG-Prom luciferase reporter, luminescence, overnight; inhibition, % at 20 µM; 360,000 tested, 1.7% active;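 active = inhibition of at least 50% at 20 µM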
HSP90 refold inh: HSP90 refolding inhibition in rabbit reticulocyte lysate; luciferase refolding luminescence, 3 h; inhibition, % at 5.6 µM; 290,000 tested, 0.91% active;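 active = inhibition above the screen-wide mean plus 3 SD, computed separately per campaign, cut at about 16% in these data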;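 note: inhibitors lower the luminescence because luciferase stays unfolded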
Mdm2-MdmX conf: human Mdm2/MdmX binding inhibition, confirmed. inhibition, % at 8 µM. 10,000 tested, 55% active. AID 489028. luminescent assay. shares compounds with Mdm2 MdmX PPI; in the data active = inhibition above about 40%
Full FLuc ctr: inhibits full-length luciferase, flagging false Mdm2/MdmX hits; shares compounds with Mdm2 MdmX PPI; SaOS-2 full-length luciferase counterscreen, luminescence; inhibition, % at 8 µM; 6,200 tested, 77% active; AID 504607;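 active = mean inhibition at 8 µM reaching about 37%, which flags the compound as non-specific, limit read from the data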;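 note: p53-null SaOS-2 cells with luciferase driven by a doxycycline-inducible promoter; compound on cells about two nights before reading with doxycycline added after day one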
Each line names hits and unclear results; the compound was inactive in the other large screens (follow-up assays come after a bar, where shown). Compounds with a hit are over-represented: about 3.6% of the library has one in this group of screens.

COCCN(C(=O)CCC(=O)Nc1cc(C)on1)C(C(=O)NC1CCCC1)c1ccccc1C (stereo not drawn)	none
COc1ccc(C(CCNC(C)c2ccccc2)c2ccc(F)cc2)cc1 (stereo not drawn)	Mdm2 MdmX PPI 73, Peg3 prom inh 107 | Mdm2-MdmX conf inactive
COc1ccc2c3c(n(C)c2c1)[C@@H](CO)N(Cc1ccccc1F)CC31CCN(C(=O)C2CCCC2)CC1	none (no result: Mdm2 MdmX PPI, KKLEB tox, CF NFkB block, Peg3 prom inh, HSP90 refold inh)
COc1cc([C@@H]2c3cc4c(cc3[C@@H](O)[C@@H](CO)[C@@H]2CO)OCO4)cc(OC)c1O[Si](C)(C)C(C)(C)C	Mdm2 MdmX PPI 53 (no result: LGR2 inh, KKLEB tox, CF NFkB block, Peg3 prom inh, HSP90 refold inh) | Mdm2-MdmX conf inactive
O=C(Nc1cccc(F)c1)N[C@H]1CC[C@H](CCNS(=O)(=O)c2cccc(Cl)c2)O[C@H]1CO	none (no result: Mdm2 MdmX PPI, KKLEB tox, CF NFkB block, Peg3 prom inh, HSP90 refold inh)
COCCN1C(=S)N[C@@H](c2cccc(F)c2)C(C(=O)OC)=C1C	Mdm2 MdmX PPI 59.4 (no result: LGR2 inh, KKLEB tox, CF NFkB block, Peg3 prom inh) | Mdm2-MdmX conf inactive
CCOc1ccc(NC(=O)NCCCCc2ccccc2)cc1	Mdm2 MdmX PPI 50 | Mdm2-MdmX conf inactive
Cc1cccc(C)c1OCc1nnc(SCC(=O)Nc2cccc(C(=O)N3CCOCC3)c2)n1C	Mdm2 MdmX PPI 53 | Mdm2-MdmX conf inactive
C=CCOc1c(Cl)cc(CNc2ccc(N(C)C)cc2)cc1OC	Mdm2 MdmX PPI 60 | Mdm2-MdmX conf 54 | Full FLuc ctr 75
COc1ccc(CNCCC(c2ccc(F)cc2)c2ccc(OC(C)C)cc2)cc1OC (stereo not drawn)	Mdm2 MdmX PPI 93, Peg3 prom inh 110 (no result: LGR2 inh) | Mdm2-MdmX conf inactive | Full FLuc ctr 76
Cc1ccc(C)c(C(=O)O/N=C(\N)c2ccc(Br)cc2)c1	Mdm2 MdmX PPI 57 (no result: LGR2 inh) | Mdm2-MdmX conf 54 | Full FLuc ctr 104
COc1ccc(NC(=O)NCCCCc2ccccc2)cc1	none
O=C(Nc1cccc2ccccc12)NC1Cc2ccccc2C1	Mdm2 MdmX PPI 78.8 | Mdm2-MdmX conf inactive
C/C=C(/C)C(=O)OC1CC(C)(C)C[C@H]2C3=CC[C@@H]4[C@@]5(C)CCC(O[C@@H]6O[C@@H](C(=O)O)[C@@H](O)C(O[C@@H]7OC[C@H](O)[C@@H](O)[C@@H]7O[C@@H]7OC(CO)C(O)[C@@H](O)[C@@H]7O)C6O[C@@H]6OC(CO)C(O)C(O)C6O)[C@@](C)(CO)[C@@H]5CC[C@]4(C)[C@]3(C)CC(O)[C@@]12CO (stereo partly drawn)	Mdm2 MdmX PPI 94 (no result: LGR2 inh, HSP90 refold inh) | Mdm2-MdmX conf 48 | Full FLuc ctr inactive
Cc1cc(=O)[nH]c(N2CCOCC2)n1	none
CC1=CC(C)(C)N2C(=O)C3(C(C#N)=C(N)Oc4cc(O)ccc43)c3c(C)c(C)cc1c32 (stereo not drawn)	LGR2 inh inconclusive, Mdm2 MdmX PPI 68 | Mdm2-MdmX conf 61 | Full FLuc ctr 48
O=C(NCc1ccccc1)[C@H]1[C@H](CO)[C@H]2Cn3c(ccc(-c4cccnc4)c3=O)[C@H]2N1Cc1cocn1	none (no result: Mdm2 MdmX PPI, KKLEB tox, CF NFkB block, Peg3 prom inh, HSP90 refold inh)
CC1CCc2nc(NC(=O)C3CC3)sc2C1 (stereo not drawn)	none
O=C(N/N=C/c1c[nH]c2ccccc12)c1cc(-c2ccc3ccccc3c2)n[nH]1	Mdm2 MdmX PPI 54 | Mdm2-MdmX conf 52 | Full FLuc ctr 87
CCn1c(O)c(N=NC(=O)CNc2cccc(C)c2)c2ccccc21	none
COC(=O)c1ccc(-c2csc(NC(=O)c3ccc(S(=O)(=O)N4CCc5ccccc5C4)cc3)n2)cc1	Mdm2 MdmX PPI 51 | Mdm2-MdmX conf inactive
CC/C(=N/Nc1cccc(Cl)c1)c1cnnc(SC)n1	Mdm2 MdmX PPI 54.1 | Mdm2-MdmX conf inactive | Full FLuc ctr 71.0
Cc1ccc(S(=O)(=O)n2ccc3c(OCCOCCNCc4ccc(F)cc4)cccc32)cc1	Mdm2 MdmX PPI 53.9, Peg3 prom inh 95.6 | Mdm2-MdmX conf inactive
COC(=O)C[C@@H]1CC[C@@H]2[C@@H](COc3ccc(NC(=O)Nc4ccc(C#N)cc4)cc3C(=O)N2C)O1	none (no result: Mdm2 MdmX PPI, KKLEB tox, CF NFkB block, Peg3 prom inh, HSP90 refold inh)
COc1ccc(C(NC(=O)C2CCCCC2)c2c(O)ccc3ccccc23)cc1 (stereo not drawn)	Mdm2 MdmX PPI 53 | Mdm2-MdmX conf inactive
CS(=O)(=O)N1CC(=O)N2[C@H](CO)[C@@H](c3ccc(Br)cc3)[C@@H]2C1	none (no result: Mdm2 MdmX PPI, KKLEB tox, CF NFkB block, Peg3 prom inh, HSP90 refold inh)
O=C1CN(S(=O)(=O)c2cccc(F)c2)C[C@@H]2[C@H](c3ccc(-c4ccccc4)cc3)[C@@H](CO)N12	none (no result: Mdm2 MdmX PPI, KKLEB tox, CF NFkB block, Peg3 prom inh, HSP90 refold inh)
CC(C)C#Cc1ccc([C@H]2[C@@H](CO)N3C(=O)CN(C(=O)c4ccc5c(c4)OCO5)C[C@H]23)cc1	none (no result: Mdm2 MdmX PPI, KKLEB tox, CF NFkB block, Peg3 prom inh, HSP90 refold inh)
COc1cc(/C=C/C(=O)c2ccc(Cl)s2)cc(OC)c1O	Mdm2 MdmX PPI 65, Peg3 prom inh 52 (no result: LGR2 inh) | Mdm2-MdmX conf 51 | Full FLuc ctr 45
COC(=O)c1cccc(NC(=O)/C=C/c2ccc3c(c2)OCO3)c1	none
COc1ccccc1CN(Cc1nc2ccccc2c(=O)[nH]1)S(=O)(=O)c1ccc2ccccc2c1	LGR2 inh inconclusive, Mdm2 MdmX PPI 72, Peg3 prom inh 58 | Mdm2-MdmX conf inactive
C=CCn1cnc2c(c1=O)c1nc3ccccc3nc1n2/N=C/c1cccc(OC)c1OC	Mdm2 MdmX PPI 59, Peg3 prom inh 61 (no result: HSP90 refold inh) | Mdm2-MdmX conf inactive
CCOc1ccc(S(=O)(=O)NCc2cccnc2)cc1NC(=O)c1ccccc1F	Mdm2 MdmX PPI 59 | Mdm2-MdmX conf 57 | Full FLuc ctr 53
Cc1ccc(/C(N)=N/OC(=O)c2ccc(Cl)cc2Cl)cc1	none
O=C(COC(=O)c1nc(Cl)c(Cl)c(Cl)c1Cl)NCc1ccccc1	Mdm2 MdmX PPI 54, Peg3 prom inh 92 (no result: HSP90 refold inh) | Mdm2-MdmX conf inactive
CS(=O)(=O)n1nc(-c2ccc(Cl)cc2)nc1N	none
COc1cc(C2c3cc4c(cc3C(OC3OC5COC(c6cccs6)OC5C(O)C3O)C3COC(=O)C23)OCO4)cc(OC)c1O (stereo not drawn)	Mdm2 MdmX PPI 94 | Mdm2-MdmX conf 88 | Full FLuc ctr inactive
O=C(C1CC1)N1CC(=O)N2[C@H](CO)[C@H](c3ccc(C#Cc4cccc(F)c4)cc3)[C@@H]2C1	none (no result: Mdm2 MdmX PPI, KKLEB tox, CF NFkB block, Peg3 prom inh, HSP90 refold inh)
Cc1ccc(S(=O)(=O)Nc2ccc3c(c2)C(=O)N([C@H](C)CO)C[C@@H](C)[C@@H](CN(C)Cc2ccc(C(=O)O)cc2)OCCCC[C@@H](C)O3)cc1	none (no result: Mdm2 MdmX PPI, KKLEB tox, CF NFkB block, Peg3 prom inh, HSP90 refold inh)
COc1cc(-c2cc(-c3ccc(O)cc3)nc(N)c2C#N)ccc1O	Mdm2 MdmX PPI 81 | Mdm2-MdmX conf 54 | Full FLuc ctr 92
CCOC(=O)c1c(C)[nH]c(C(=O)CSc2nnc(-c3cccs3)n2Cc2ccccc2)c1C	Mdm2 MdmX PPI 65 (no result: LGR2 inh) | Mdm2-MdmX conf 42 | Full FLuc ctr 40
C[C@H]1CN([C@@H](C)CO)C(=O)c2cc(C#CC3(O)CCCC3)cnc2O[C@H]1CN(C)C(=O)Cc1cccnc1	none (no result: Mdm2 MdmX PPI, KKLEB tox, CF NFkB block, Peg3 prom inh, HSP90 refold inh)
O=C(O)c1ccccc1NC(=S)NC(=O)c1sc2ccccc2c1Cl	none
Cc1ccc(NC(=O)Cn2c(O)c(N=NC(N)=S)c3ccccc32)cc1	Mdm2 MdmX PPI 51.2 | Mdm2-MdmX conf inactive | Full FLuc ctr 64.8
O=C1/C(=C/c2cccc(Br)c2)SC(=S)N1CCC(=O)N(CCO)c1ccccc1	LGR2 inh inconclusive, Mdm2 MdmX PPI 52, Peg3 prom inh 56 | Mdm2-MdmX conf inactive
COc1ccc(/C=C2\SC(=S)N(CCCC(=O)N3CCCCC3CCO)C2=O)cc1 (stereo not drawn)	Mdm2 MdmX PPI 63.5 | Mdm2-MdmX conf inactive

Assay outcomes as filed in PubChem.
